Measured values published in paper PMC12136788.
Where a chain is given by its changes, count along the chain named. Over roughly 5,800 sequences, “enrichment r” has its median near 0.54; the highest 2% begin near 16. The list comes from a sample in which the highest values are over-represented; it also holds similar and randomly drawn sequences.

B1: chr9:137457406:137457901:-|CDS|ENSG00000165802|control|control|control (ssRNA)
RNA: GGGAGUUCUACAGUCCGACGAUCCGCCUGUCCCUCGUCUCCAACGGCUGCUACGAGGGCAGCCUCUCAGAGGAGCCCAGCAUUAGGAAGCCCGCAGGCGAGGGCCCUCAGCCUCGAGUGUACACCAUCUCUGGGGAGCCUGCCCAACAGAGGAUUGAGCAUCA
B2: chr2:224511460:224511569:-|CDS|ENSG00000036257|unk|total|mutant (ssRNA)
RNA: GGGAGUUCUACAGUCCGACGAUCGAAAGCCAGAAAUUUUCCGCAGAAAACCGUGCUUCAGUAUAUAUAAAGAAAGCCGAAGCCCGAAUUAAUGAAGAAACCGAACGAGUGAUGCACUGCCUUGACAAAUCAACGGAAGAACCACAACAGAGGAUUGAGCAUCA
B3: chr10:62095068:62095169:+|3pUTR|ENSG00000150347|msi1|total|mutant (ssRNA)
RNA: GGGAGUUCUACAGUCCGACGAUCCCAUUUGCUUCAAUUAAUUAUUUACCUUCCUGUGGAAUAAUAUAUAUAUAUAUAUUUAACCGAACCACCGACCGACCCGCCGAAUUCCGAUUAUAAAUGUGUGAGUGCAGAUUAUCCUGCCAACAGAGGAUUGAGCAUCA
B4: chr10:62095068:62095169:+|3pUTR|ENSG00000150347|msi1|FALSE|unique (ssRNA)
RNA: GGGAGUUCUACAGUCCGACGAUCCCAUUUGCUUCAAUUAAUUAUUUACCUUCCUGUGGAAUAAUAUAUAUAUAUAUAUUUAAUAGAACCAUAGAUAGACUAGUAGAAUUUAGAUUAUAAAUGUGUGAGUGCAGAUUAUCCUGCCAACAGAGGAUUGAGCAUCA
B5: chr14:44928120:44928223:-|3pUTR|ENSG00000179454|unk|FALSE|unique (ssRNA)
RNA: GGGAGUUCUACAGUCCGACGAUCUAGUACAGCAGGCCUCCCAGUGCUGAUGUAAAUAUUUGAGCAGUGUUUAGUACCAUUCUUAGUGCAUAUUAAUUUUUUUAUAUAUCCUUAUAAUUUUAGUUUUUUAAGAUCUUUGCUUUUCAACAGAGGAUUGAGCAUCA
B6: chr7:127374855:127374969:-|CDS|ENSG00000048405|unk|FALSE|unique (ssRNA)
RNA: GGGAGUUCUACAGUCCGACGAUCCCUAGAAGCCAUAUAUCCAAGUGUGGACAAACGAGAAUAUAUUAUUAAGCUAGAACCCAUAGAAACUAAUCAAAAUGCAGUAUUUCAAUAUAUUUCGAGGACUGAUAAUCCUAUUGAAGUCAACAGAGGAUUGAGCAUCA
B7: chr6:89631235:89631336:+|3pUTR|ENSG00000135299|msi1|FALSE|unique (ssRNA)
RNA: GGGAGUUCUACAGUCCGACGAUCUGAAGUUUGAAAGCUCAGAUUAAGCAAGCCAUGCCAAGAAACUGGACGAUGUGUAAGCCUAGACUCUAAAAUUCAAGAUGUGUGAAAUAAUAUAAGUCAAAAGCAAGAAAAACGUAAUCCCAACAGAGGAUUGAGCAUCA
B8: chr7:127374855:127374969:-|CDS|ENSG00000048405|unk|total|mutant (ssRNA)
RNA: B6 RNA with U26C, A27C, U74C, A75C, U83C, A84C
B9: ENSG00000070961:be:win_4451|3pUTR|ENSG00000070961|bound_else_gene|NA|bound_elsewhere_windowed (ssRNA)
RNA: GGGAGUUCUACAGUCCGACGAUCGUUUUGAAGCAACUGUUUAAUUUUUAAAAUUUUUGAAAACUUGCUAAUAACCUUUUGUUCAGAAUUUAGUAGAUUGUUUAAUGCAGGACAUCAACUACAUAAUGAAAGAUGCUUGAAAUGCAACAGAGGAUUGAGCAUCA
B10: chr14:44928120:44928223:-|3pUTR|ENSG00000179454|unk|total|mutant (ssRNA)
RNA: B5 RNA with U24C, A25C, U71C, A72C, U83C, A84C, U120C, A121C
B11: chr9:21239001:21239365:-|three_prime_utr|ENSG00000228083|control|control|control (ssRNA)
RNA: GGGAGUUCUACAGUCCGACGAUCCAAAAUUUUCAAAUGUUUUCAGGAGUGUAAAGAAGCAUCAUGUAUACCUGUGCAGGCACUAGUCCUUUACAGAUGACCAUGCUGAUGUCUCCUUUCAUCUAUUUAUUUAAAUAUUUAUUUCAACAGAGGAUUGAGCAUCA
B12: ENSG00000039319:stop:overlap|stop_codon|ENSG00000039319|stop_codon|NA|stop_codon (ssRNA)
RNA: GGGAGUUCUACAGUCCGACGAUCCCAACUCUAGUUUACCAUUAGAAAUAGAAUUAGUGUUUUUCAUUAUAGAACAUCUUUUUUAGUGAAAGAAUGUGCCAUAUUACAUAUUGCAACCUAAUUUGUUAAAACUAACUCCAGCACCAACAGAGGAUUGAGCAUCA
B13: chr2:224511460:224511569:-|CDS|ENSG00000036257|unk|FALSE|bound_elsewhere (ssRNA)
RNA: B2 RNA with C40U, C41A, C50U, C51A, C76U, C77A, C83U, C84A, C100U, C101A
B14: ENSG00000070961:be:win_601|CDS|ENSG00000070961|bound_else_gene|NA|bound_elsewhere_windowed (ssRNA)
RNA: GGGAGUUCUACAGUCCGACGAUCCAGGUCAUUCAGAUACCUGUAGCUGACAUUACUGUUGGAGAUAUUGCUCAAGUGAAAUAUGGUGAUCUUCUUCCAGCUGACGGCAUACUUAUUCAAGGCAACGAUCUUAAAAUUGAUGAACAACAGAGGAUUGAGCAUCA

What follows are binders tested against MSI1 full-length (mouse, UniProt Q61474 1-362) (assay: nsRBNS (natural sequence RNA bind-n-seq); RBNS binding buffer (assumed for nsRBNS): 25 mM Tris pH 7.5, 150 mM KCl, 3 mM MgCl2, 0.01% Triton X-100, 500 ug/ml BSA, 20 U/ml SUPERase-In, 4 C; UNK is unkempt and MSI1 is Musashi-1; names of the RNAs are library labels; protein concentration not given here; high values mean tight binding).
MSI1 full-length, sequence (Q61474 whole entry): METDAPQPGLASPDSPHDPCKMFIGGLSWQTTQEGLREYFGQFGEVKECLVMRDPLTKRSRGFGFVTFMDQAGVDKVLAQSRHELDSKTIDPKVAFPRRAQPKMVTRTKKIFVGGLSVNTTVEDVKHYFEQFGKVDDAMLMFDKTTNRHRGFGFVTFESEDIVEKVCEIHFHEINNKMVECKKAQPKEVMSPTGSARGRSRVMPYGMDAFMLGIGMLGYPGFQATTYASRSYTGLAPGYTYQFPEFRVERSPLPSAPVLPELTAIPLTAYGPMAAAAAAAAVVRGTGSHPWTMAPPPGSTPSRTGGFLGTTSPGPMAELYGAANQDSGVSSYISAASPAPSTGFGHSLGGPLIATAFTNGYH

| Binder | binding signal |
| --- | --- |
| B1 | 0.4 enrichment R |
| B2 | 0.432 enrichment R |
| B3 | 9.42 enrichment R |
| B4 | 21.1 enrichment R |
| B5 | 35.6 enrichment R |
| B6 | 28.2 enrichment R |
| B7 | 0.258 enrichment R |
| B8 | 0.508 enrichment R |
| B9 | 0.619 enrichment R |
| B10 | 8.16 enrichment R |
| B11 | 0.493 enrichment R |
| B12 | 0.848 enrichment R |
| B13 | 36.5 enrichment R |
| B14 | 0.234 enrichment R |
